HT1080 IDH1KD tx = toxicity to HT-1080 IDH1 knockdown cells (counter line); HT-1080 IDH1 knockdown viability, ATP luminescence, 48 h; Potency, µM (series often up to 46.1 µM), inactives show top-dose activity, negative = toxicity, most hits filed as cytotoxic; actives 2% (n = 360,000); AID 686971;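 also: 0% = DMSO wells and -100% = cell-free medium wells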
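IDH1KD HT-1080 cells, 750/well, RPMI + 5% FBS; compound pinned after 2 h settling; 48 h, 37 °C; CellTiter-Glo luminescence; % activity normalised to DMSO and no-cell wells; curves fitted, classed by r2 and efficacy.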
HepG2 tox = counter-screen for TGF-b inhibitors: cytotoxicity in HepG2 cells. Potency, µM (doses to about 46.1 µM), for inactives: at the top dose activity change, negative = cytotoxicity, most hits filed as cytotoxic. HepG2 CAGA-GFP viability, ATP luminescence, 18 h. actives 0.76% (n = 410,000)
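HepG2 CAGA-GFP cells (1000/well, DMEM with 1% FBS) received compound, then TGF-beta at 500 pg/mL final, and were incubated 18 hours at 37 degrees C. Viability was read by CellTiter-Glo luminescence. Media-only wells were set as complete cell-killing and DMSO as no toxicity.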
S2 tox = viability counter-screen for ATXN expression inhibitors. Potency, µM (doses to about 56.7 µM), actives largely listed as cytotoxic. actives 0.49% (n = 400,000). S2 cells (HEK-293 line with an ATXN2-luciferase reporter) viability, CellTiter-Fluor protease fluorescence, 24 h. AID 651635; also: nearly all actives have a fitted effect of over 40% in size
TGFb SMAD3 inh = blocks TGF-b signaling; HepG2 CAGA-GFP TGF-b/SMAD3 reporter, GFP fluorescence, 18 h; TGF-beta stimulated, 500 pg/mL final; Potency, µM (highest dose often 46.1 µM), without a hit: at the top dose activity, negative = inhibition, hits mostly inhibitors; actives 1.2% (n = 410,000); AID 588855; also: % is scaled to controls: 0 for no effect and ±100 for the full control effect; nearly all actives have a fitted effect of over 65% in size
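HEPG2 CAGA-GFP, 1000 cells/well; 2 h settle, 37 C; cpd via pin tool; TGF-b 500 pg/mL final; 18 h, 37 C; GFP imaging ex488/em500-530; %Activity normalised to -TGF-b and +DMSO controls; CRC fit, curve class.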
ATXN2 expr inh = reduces ATXN2 reporter expression in HEK-293 cells | HEK-293 ATXN2-luciferase reporter, luminescence, 24 h | Potency, µM (doses to about 57 µM), for the others: top-dose activity change, negative = inhibition, usual class: inhibitors | actives 0.72% (n = 360,000); also: % is scaled to controls: 0 for no effect and ±100 for the full control effect; nearly all actives have a fitted effect of over 55% in size
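ATXN2-luciferase reporter cells (luciferase flanked by upstream and downstream ATXN2 gene portions) were treated 24 h at 37 °C with compounds at up to 57 uM. SteadyGlo luminescence gave expression; GF-AFC fluorescence gave viability.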
HT1080NT lethal = kills 2HG-producing HT-1080-NT fibrosarcoma cells | HT-1080-NT fibrosarcoma viability, CellTiter-Glo ATP luminescence, 48 h | Potency, µM (top dose mostly 46.1 µM), inactives show at the highest dose activity, negative = less viability, actives largely listed as cytotoxic | actives 1.6% (n = 360,000) | AID 686970;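 also: NT is the 2HG producing partner of a matched IDH1 knockdown line; 0% = DMSO-treated cells and -100% = media-only wells without cells; nearly all actives have a fitted effect of over 55% in size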
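Fibrosarcoma NT cells, 750 per well in 5% FBS RPMI, were exposed to compound for 48 hours. Viability: CellTiter-Glo luminescence.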
Active calls of the source: *; i = inactive; ? = inconclusive; . = no result shown; [ ] = remark or other dose. The list is not random: actives were taken first. Their share in the collection is about 3.9%. Calls follow the shape of the dose curve; as a rule, active = well fitted curve in the direction sought with a large enough effect; inconclusive = small, poorly fitted or top-dose-only effect, or another doubt; inactive = no such curve, though single readings can be large; an effect the other way counts as inactive or inconclusive. Potency is read from the fitted curve at half-maximal effect.

SMILES	HT1080 IDH1KD tx	HepG2 tox	S2 tox	TGFb SMAD3 inh	ATXN2 expr inh	HT1080NT lethal
O=c1[nH]c(CCl)nc2cc(-c3ccc(F)cc3)sc12	7.31µM*	11.2µM*	i	?	?	14.6µM*
CC(Oc1ccc(Br)cc1)C(=O)Nc1ncn[nH]1 (stereo unspecified)	.	-2.2%	i	17.1%	1.9%	.
COc1ccc(-c2cn3c(n2)sc2cc(C(=O)NCc4ccccc4)ccc23)cc1	.	-11.7%	.	-16.2%	.	.
O=C(O)C(Cc1ccnc2ccccc12)=NO	10.0%	-0.2%	?	-3.4%	7.2%	?
Cc1ccc(C)c(NC(=O)C(=O)NCCc2csc3nc(-c4ccccc4C)nn23)c1	.	-18.1%	i	-3.3%	2.8%	.
Cc1cc(NC(=O)c2ccc3c(c2)OCCO3)ccc1NC(=O)c1ccco1	?	-38.2%	i	-8.9%	-9.1%	?
CC(=O)NCCNC(=O)C1(C)Cc2c(-c3ccc(C(N)=O)cc3)ccnc2O1 (stereo unspecified)	3.4%	4.2%	i	27.1%	10.4%	15.4%
Cc1ccc(NC(C)c2cc(Cl)ccc2O)cc1 (stereo unspecified)	0.7%	11.2µM*	i	0.0%	-3.2%	5.1%
CC(C)(C)OC(=O)NCCCCCc1cn(CC(=O)NCCCCCCCCCCC(=O)N2CCN(C(=O)OC(C)(C)C)CC2)nn1	1.4%	-12.3%	i	-4.8%	12.7%	20.2%
Cc1cc(C)cc(NC(=O)C2CCCN(c3cnccn3)C2)c1 (stereo unspecified)	.	-0.4%	.	0.0%	.	.
CCn1c2ccccc2c2cc(NC(=O)COc3ccccc3OC)ccc21	16.4µM*	-26.3%	i	11.3%	-21.7%	?
CN[C@H](C)CCC=C(C)C	.	-30.0%	.	?	.	.
C(=C\c1ccccc1)/CN1CCN(C(c2nnnn2Cc2ccccc2)C2CC2)CC1 (stereo unspecified)	?	-20.1%	?	?	-38.6%	18.4µM*
CCc1c(C)nc2cc(-c3ccc(OC)c(OC)c3)nn2c1N1CCCC1	-20.5%	-92.8%	?	22.4µM*	?	?
CN1CCN(C(=O)/C=C/c2cn(-c3ccccc3)nc2-c2ccc3c(c2)OCCO3)CC1	23.1µM*	-13.4%	i	-17.6%	-30.7%	23.1µM*
O=C(CSc1nc(-c2ccco2)cc(C(F)(F)F)n1)Nc1ccc2c(c1)CCC2	?	-31.4%	i	-5.6%	9.4%	-28.3%
CC1CCCCC1NC(=O)COC(=O)c1ccc([N+](=O)[O-])o1 (stereo unspecified)	2.1%	-8.1%	i	3.2%	-15.3%	7.3%
CCOC(=O)c1c(C)[nH]c(C)c1S(=O)(=O)N1CCCC(C(=O)N2CCN(c3cc(C)ccc3C)CC2)C1 (stereo unspecified)	.	-25.4%	?	?	?	.
FC(F)(F)c1cccc(NC(=S)Nc2cccc(NC(=S)Nc3cccc(C(F)(F)F)c3)n2)c1	23.1µM*	-26.2%	i	?	?	?
Cc1cccc(N2CCN(C(=O)C3CCN(S(=O)(=O)c4c(C)noc4/C=C/c4ccccc4F)CC3)CC2C)c1 (stereo unspecified)	.	-16.7%	.	?	.	.
O=C(Nc1cccc(-c2cccc(F)c2)c1)C1CCN(CC2CCOC2)CC1 (stereo unspecified)	?	-40.5%	i	28.9%	-6.2%	?
Cc1cc(OC(C)C(=O)N(Cc2ccc(N(C)C)cc2)Cc2ccco2)ccc1Cl (stereo unspecified)	.	-28.0%	.	.	.	.
CC(C)c1ccc(OCC(O)CNC(C)c2ccccc2)cc1 (stereo unspecified)	18.4µM*	-109.2%	i	?	-10.3%	23.1µM*
Cc1cccc(CCNC(=O)c2ccc3c(c2)nc2n3CCCCC2)c1	.	-23.7%	.	-11.0%	.	.
CC1=CC(=O)N(c2cccc3c(N4C(=O)C=C(C)C4=O)cccc23)C1=O	25.9µM*	-21.0%	i	-20.5%	-5.3%	1.3%
SMILES	HT1080 IDH1KD tx	HepG2 tox	S2 tox	TGFb SMAD3 inh	ATXN2 expr inh	HT1080NT lethal
Cc1noc(C)c1COc1ccc(CC(=O)NCc2ccccc2)cc1	1.16µM*	-31.1%	i	?	?	?
C#CCOCCOCCOCCNc1nc(N2CCN(C(=O)CCCCCCCCCCNC(=O)[C@H](CCCCN)n3cc(C[C@@H](C)CC)nn3)CC2)nc(N2CCN(C(=O)CCCCCCCCCCNC(=O)[C@@H]([C@H](C)O)n3cc(C)nn3)CC2)n1	?	12.6µM*	10µM*	?	10µM*	?
CC1CCCC(NC(=O)COC(=O)c2ccc([N+](=O)[O-])o2)C1C (stereo unspecified)	-0.8%	3.16µM*	i	-24.8%	-18.0%	-3.0%
COc1ccc(OC)c(CNC(=O)Nc2cn(CC(C)C)c(=O)c3ccccc23)c1	.	-3.0%	i	-16.5%	-5.1%	.
O=C(/C=C/c1ccccc1)c1ccccc1	20.6µM*	-69.8%	i	?	18.5%	16.4µM*
O=C(Cc1ccccc1)NCC(=O)N/N=C/c1ccc([N+](=O)[O-])s1	?	15.8µM*	?	?	?	-24.8%
COc1cccc(NC(=S)NC(=O)/C=C/c2ccc(F)cc2)c1	5.1%	-3.7%	i	-12.0%	1.4%	5.6%
COC(=O)c1cnc(Oc2c(Cl)cc(N)cc2Cl)cc1C(F)(F)F	16.4µM*	-14.2%	i	-29.5%	5.2%	?
COc1ccc(NC(=O)c2ccccc2NS(=O)(=O)c2ccc(CNC(C)=O)cc2)c(OC)c1	?	-5.9%	i	5.8%	-5.9%	13µM*
COc1ccc(OCCN2CCC(C(=O)NC(c3ccccc3)c3ccc4ccccc4n3)CC2)cc1 (stereo unspecified)	?	6.31µM*	?	?	0.0%	?
COc1cccc2nc(-c3cccs3)nc(NN3C(=O)C=C(C)C3=O)c12	.	.	.	.	6.11µM*	.
COc1cc(NC(=O)C2=CC(c3ccc(F)cc3)=NS(=O)(=O)N2C)cc(OC)c1OC	.	3.2%	i	-0.4%	6.2%	.
O=C(/C=C\c1cccs1)c1c(O)ccc2ccc(=O)oc12	23.1µM*	-33.8%	i	2.3%	-0.9%	?
CCc1ccc(C2CC(=O)Nc3c2c(=O)n(C)c2ncnn32)cc1 (stereo unspecified)	.	-10.9%	i	17.3%	-13.7%	.
COCCCNCCC(CCC(C)C)c1ccc2c(c1)OCO2 (stereo unspecified)	14.6µM*	-33.1%	i	-7.4%	?	20.6µM*
CC(CCc1ccccc1)NC(=O)c1ccccc1 (stereo unspecified)	-3.0%[9.24 µM]	1.0%	i	?	3.0%	-1.4%
C=CC[C@H](CC(=O)N(CCO)Cc1ccccc1)C(=O)N[C@@H](COC(=O)[C@H](CC=C)CC(=O)OC(C)(C)C)Cc1c[nH]c2ccccc12	?	-26.0%	?	?	?	?
CCc1ccccc1NC(=O)c1ccc(Cn2nc(N3CCN(c4ccccc4)CC3)ccc2=O)o1	.	-29.6%	?	?	20µM*	.
COc1ccccc1-c1ccnc(-n2ncc(C(=O)N[C@H]3CCCCNC3=O)c2C2CC2)n1	.	.	i	.	.	.

Screens (PubChem BioAssay)
